Measurements as given in PubChem BioAssay (EPA / NIEHS).
Several values for one entry are separate records, joined by “and”; a condition that tells them apart may be missing. Equal values may be shown once. Some compounds were tested as several samples or in several runs, with calls that do not always agree. Activity calls are given as the source filed them. The calls were made as follows: active = hit-call score of the fitted dose curve at least 0.9, where 1 is the maximum; inactive = score below 0.9.

Assay: BSK_SAg_PBMCCytotoxicity: PBMC Cytotoxicity Assessment in the BioMAP Diversity Plus: SAg Assay (AID 2283093);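 also: fitted both ways against DMSO so a hit may be loss or gain of signal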
Conditions: primary human HUVEC with PBMC
Method: BSK_SAg is a cell-based, multiplexed-readout assay that uses umbilical vein endothelium and peripheral blood mononuclear cells, a human vascular primary cell co-culture, with measurements taken at 24 hours after chemical dosing in a 96-well plate.BSK_SAg_PBMCCytotoxicity is an assay component measured in the BSK_SAg assay. It measures Alamar blue related to cell death using Alamar Blue Reduction technology.Data from the assay component BSK_SAg_PBMCCytotoxicity was analyzed into 1 assay endpoint. This assay endpoint, BSK_SAg_PBMCCytotoxicity, was analyzed with bidirectional fitting relative to DMSO as the negative control and baseline of activity. Using a type of viability reporter, gain or loss-of-signal activity can be used to understand changes in the viability. Furthermore, this assay endpoint can be referred to as a secondary readout, because this assay has produced multiple assay endpoints where this one serves a viability function. To generalize the intended target to other relatable targets, this assay endpoint is annotated to the cell cycle intended target family, where the subfamily is cytotoxicity.
The levels of cell surface (or secreted, indicated by the prefix "s") biomarker endpoints were measured by ELISA. Overt cytotoxicity to cells in confluent adherent cultures (all systems other than the BT system) was assessed by measuring total protein levels using sulforhodamine B (SRB) staining in parallel cultures at the time of biomarker measurements, indicated as SRB endpoints. For proliferation assays for adherent cell types, individual cell types are cultured at sub-confluence and relative cell numbers quantified by SRB staining at time points optimized for each system (48 h: 3C and CASM3C systems; 72 h: BT and HDF3CGF systems; 96 h: SAg system). SRB was performed by staining cells with 0.1% SRB after fixation with 10% TCA and reading wells at 560 nm.Viability and proliferation of PBMC (T cells) was quantified by Alamar Blue reduction for the SAg and BT systems. For PBMC viability (referred to as PBMC Cytotoxicity within the assay endpoint names), cells were plated (75,000/well in a 96-well plate) and then chemical samples added for 1 h before addition of activators, SEB and TSST-1 (20 ng/mL final concentration each). Cells were incubated for 90 h. Then, Alamar Blue (20 uL/well) (Invitrogen, Cat DAL1100) was added for 6 h, and the plates were read with a fluorescence microplate reader at 546/580 nm (excitation/emission). For PBMC proliferation, cells were plated and activated as above but incubated for only 16 h prior to addition of Alamar Blue. Plates were read after 6 h.

Row | Structure (SMILES) | outcome | AC50
1 | CN(C(=O)C(F)(F)C(F)(F)C(F)(F)F)[Si](C)(C)C | inactive | 
2 | Cc1cc(C)c(O)c(C(C)(C)C)c1 |  | 31.7 µM (active)
3 | C[Si](Cl)(Cl)CCC(F)(F)C(F)(F)C(F)(F)C(F)(F)C(F)(F)C(F)(F)F | inactive | 
4 | CC(C)CCCC(C)CCO (stereo not given) |  | 30.6 µM (active)
5 | O=C(Cl)C(F)(F)C(F)(F)C(F)(F)C(F)(F)C(F)(F)C(F)(F)C(F)(F)F | inactive | 
6 | CCN(CC)c1ccc(C=O)cc1 | inactive | 
7 | OCC(F)(F)C(F)(F)C(F)(F)C(F)(F)C(F)(F)C(F)(F)CO | inactive | 
8 | CCN(CCO)S(=O)(=O)C(F)(F)C(F)(F)C(F)(F)C(F)(F)C(F)(F)C(F)(F)C(F)(F)C(F)(F)F |  | 39.9 µM (active) and 22.9 µM (active)
9 | NCC(F)(F)C(F)(F)C(F)(F)C(F)(F)C(F)(F)C(F)(F)F | inactive | 
10 | NS(=O)(=O)C(F)(F)C(F)(F)C(F)(F)C(F)(F)C(F)(F)C(F)(F)F | inactive | 11.8 µM (active)
11 | OCC(F)(F)C(F)(F)C(F)(F)CO | inactive | 
12 | Cc1cnccn1 | inactive | 
13 | O=C(F)C1(F)C(F)(F)C(F)(F)C(F)(F)C(F)(F)C1(F)F | inactive | 
14 | Cc1ccc(O)c(-n2nc3ccccc3n2)c1 | inactive | 
15 | OCCCC(F)(F)C(F)(F)C(F)(F)C(F)(F)C(F)(F)C(F)(F)C(F)(F)C(F)(F)F |  | 17.3 µM (active) and 14.4 µM (active)
16 | OCCCCC(F)(F)C(F)(F)C(F)(F)C(F)(F)F | inactive | 
17 | FC(F)(F)C(F)(F)C(F)(F)CC1CO1 (stereo not given) | inactive | 
18 | CNS(=O)(=O)C(F)(F)C(F)(F)C(F)(F)C(F)(F)C(F)(F)C(F)(F)C(F)(F)C(F)(F)F | inactive | 
19 | NC(=O)C(F)(F)C(F)(F)C(F)(F)C(F)F | inactive | 
20 | COC(F)(C(F)F)C(F)(F)F (stereo not given) | inactive | 

Row | Structure (SMILES) | outcome | AC50
21 | OC(O)C(F)(F)C(F)(F)F | inactive | 
22 | O=S(=O)(Cl)C(F)(F)C(F)(F)C(F)(F)C(F)(F)C(F)(F)C(F)(F)C(F)(F)C(F)(F)F | inactive | 
23 | C=CC(=O)OCCC(F)(F)C(F)(F)C(F)(F)C(F)(F)F |  | 30 µM (active)
24 | O=S(=O)(OCC(F)(F)F)C(F)(F)C(F)(F)C(F)(F)C(F)(F)F | inactive | 
25 | CCN=C1C=CC(=C(c2ccc(N(CC)CC)cc2)c2ccc(N(CC)CC)cc2)c2ccccc21 |  | 2.52 µM (active) and 2.57 µM (active)
26 | CC(C)(C)c1cc(CCC(=O)NCCCCCCNC(=O)CCc2cc(C(C)(C)C)c(O)c(C(C)(C)C)c2)cc(C(C)(C)C)c1O | inactive | 
27 | FC(F)(F)C(F)(F)C(F)(F)C(F)(F)C(F)(F)C(F)(F)CC[Si](Cl)(Cl)Cl | inactive | 
28 | CCOC(C=C(C)CCC=C(C)C)OCC | inactive | 
29 | CO[Si](C)(CCC(F)(F)C(F)(F)C(F)(F)C(F)(F)C(F)(F)C(F)(F)F)OC | inactive | 
30 | CCN(CC)c1ccc(N=Nc2ccccc2)cc1 |  | 20 µM (active)
31 | O=S(=O)(O)CCC(F)(F)C(F)(F)C(F)(F)C(F)(F)F | inactive | 
32 | NC(O)(C(F)(F)F)C(F)(F)F | inactive | 
33 | O=C1c2c(O)ccc(Nc3ccc(CCO)cc3)c2C(=O)c2c([N+](=O)[O-])ccc(O)c21 |  | 9.47 µM (active)
34 | NC(=O)C(F)(F)C(F)(F)C(F)(F)F | inactive | 
35 | CCN(CC)c1ccc(C=O)c(O)c1 | inactive | 
36 | C[C@]12CC[C@H]3C(=CCc4cc(O)ccc43)[C@@H]1CCC2=O | inactive | 
37 | Cc1ccc(S(=O)(=O)C(I)I)cc1 |  | 1.43 µM (active)
38 | FC(F)(F)C(F)(F)C(F)(F)C(F)(F)C(F)(F)C(F)(F)C(F)(F)CCI | inactive | 
39 | Cc1cc(O)c(C(C)(C)C)cc1C(C)(C)C |  | 3.79 µM (active)
